Laboratory results: PubChem BioAssay (NCATS)
Where “and” joins values, the source holds several entries; their conditions need not be identical. Identical values can stand only once. Inconclusive results are not listed. A structure can be active in one record and inactive in another. Calls of active or inactive are those of the source. Unless noted, the call rests on the fitted dose curve; in most records, active means well fitted curve in the direction sought with a large enough effect; inconclusive means small, poorly fitted or top-dose-only effect, or another doubt; inactive means no such curve, though single readings can be large; an effect the other way counts as inactive or inconclusive. Numbered stars: 1 amine (or outer) side, 2 acyl side, 3 side chain; on linkers, the order of the positions; unused ones are H or OH. Bridge positions count the residues as written; N and C are the ends. Square brackets hold non-standard residues; d marks the D form. Peptide text beside a SMILES is read from it. I, II: the chains in the order shown. Actinocin(9to1) = Cc1c2oc3c(C)ccc(C(=O)[*:1])c3nc-2c(C(=O)[*:2])c(N)c1=O; NMeV = CN[C@H](C(=O)O)C(C)C; Sar = CNCC(=O)O

Experiments:
[1] = A High-Content qHTS Against Drug Library for the Identification of Small Molecules that Inhibit DYT1 Early Onset Primary Dystonia-Associated Cell Pathology (AID 1645839; calls by dose curve; further: potency means the concentration at half of the fitted maximal effect); conditions: HEK293 Flp-In EGFP-delE TorsinA, punctate imaging, 48 h; series mostly up to 46.1 µM
How it was run: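 Flp-In T-REx 293 cells with tetracycline-inducible EGFP-delE hTOR1A (WT EGFP-hTOR1A as reference), 800 cells/well; compound added with tetracycline, 48 h at 37 C. Fixed, permeabilized cells imaged; %pathology (punctate TorsinA) primary, cell count counterscreen.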

[2] = molecular target: Cytochrome P450 2D6 (Homo sapiens) (UniProt P10635); test: Cytochrome P450 family 2 subfamily D member 6 (CYP2D6) small molecule antagonists: luciferase biochemical (cell-free) qHTS assay (AID 1645840; active means well fitted curve in the direction sought with a large enough effect in the repeat runs; an effect the other way counts as inactive or inconclusive; further: nearly all actives have a fitted effect of over 55% in size; further: potency means the concentration at half of the fitted maximal effect; on activity change, negative = inhibition: on the % scale 0 is the no-effect control and ±100 the full control effect); conditions: P450-Glo CYP2D6 enzyme, luciferin luminescence, 1 h; series mostly up to 57.4 µM
How it was run: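 P450-Glo luminescent screen: recombinant CYP2D6 enzyme–proluciferin substrate mix preincubated with compound 10 min at room temperature, then NADPH regeneration added for 1 h at room temperature. Detection reagent added for 20 min; luciferin light read as relative luminescence units.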

[3] = molecular target: Cytochrome P450 2C9 (Homo sapiens) (UniProt P11712); test: Cytochrome P450 family 2 subfamily C member 9 (CYP2C9) small molecule antagonists: luciferase biochemical (cell-free) qHTS assay (AID 1645842; active means well fitted curve in the direction sought with a large enough effect in the repeat runs; an effect the other way counts as inactive or inconclusive; further: nearly all actives have a fitted effect of over 55% in size; further: potency means the concentration at half of the fitted maximal effect; on activity change, negative = inhibition: on the % scale 0 is the no-effect control and ±100 the full control effect); conditions: P450-Glo CYP2C9 enzyme assay, luciferin luminescence; series mostly up to 57.4 µM
How it was run: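 Luminescence, after 20 min with luciferin detection reagent, reflected CYP2C9 turnover during a 1 h NADPH-driven reaction at 37C. Enzyme-substrate mix contained 0.4% bovine serum albumin and was preincubated with compound 10 min at room temperature.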

[4] = Primary qHTS for inhibitors of nuclear receptor binding SET domain protein 2 (NSD2) in an isogenic RCH-ACV NSD2 p.E1099K mutant (9B) (AID 1645876); conditions: RCH-ACV NSD2 E1099K (9B) viability, CellTiter-Glo, 72 h; series mostly up to 44.9 µM; further: nearly all actives have a fitted effect of over 70% in size; further: potency means the concentration at half of the fitted maximal effect; on activity change, negative = viability loss: on the % scale 0 is the no-effect control and ±100 the full control effect
[5] = Primary qHTS for inhibitors of nuclear receptor binding SET domain protein 2 (NSD2) in an RCH-ACV wild type WT cells (2C) (AID 1645877); conditions: RCH-ACV (leukaemia line) NSD2 WT (2C) viability, CellTiter-Glo, 72 h; series mostly up to 44.9 µM; further: nearly all actives have a fitted effect of over 70% in size; further: potency means the concentration at half of the fitted maximal effect; on activity change, negative = cell killing: on the % scale 0 is the no-effect control and ±100 the full control effect
[6] = molecular target: Rap guanine nucleotide exchange factor 3 (Homo sapiens) (UniProt O95398); test: Confirmatory qHTS for antagonist of cAMP-regulated guanine nucleotide exchange factor 3 (EPAC1) (AID 1645880); conditions: EPAC1 Rap1B-BODIPY-GDP exchange, fluorescence; series mostly up to 115 µM;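 further: plate controls were DMSO only for no effect and full effect of the ATA control for full effect; nearly all actives have a fitted effect of over 55% in size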
How it was run: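 Nucleotide exchange uses 100 nM EPAC1, 250 nM RAP1B-BODIPY-GDP and 50 uM GDP, with compounds in a concentration-titration series. After 5 min at room temperature, fluorescence (480 nm ex/540 nm em) is read every 5 min for 30 min. Data are normalized to control ATA and DMSO.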

[7] = molecular target: Rap guanine nucleotide exchange factor 3 (Homo sapiens) (UniProt O95398); test: Confirmatory qHTS for agonist of cAMP-regulated guanine nucleotide exchange factor 3 (EPAC1) (AID 1645881); conditions: EPAC1 Rap1B BODIPY-GDP exchange fluorescence, 100% = cAMP control response; series mostly up to 154 µM;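 further: EPAC1 catalysed release of BODIPY-GDP from Rap1B seen as fluorescence loss; nearly all actives have a fitted effect of over 75% in size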
[8] = molecular target: Rap guanine nucleotide exchange factor 4 (Homo sapiens) (UniProt Q8WZA2); test: Confirmatory qHTS for agonist of cAMP-regulated guanine nucleotide exchange factor 4 (EPAC2) (AID 1645884); conditions: EPAC2 GEF activity, Rap1B-BODIPY-GDP fluorescence; series mostly up to 154 µM;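 further: nucleotide exchange releases bodipy-GDP from Rap1 and this lowers its fluorescence; on the % scale 0 is the no-effect control and ±100 the full control effect; nearly all actives have a fitted effect of over 65% in size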
[9] = molecular target: Rap guanine nucleotide exchange factor 4 (Homo sapiens) (UniProt Q8WZA2); test: Confirmatory qHTS for antagonist of cAMP-regulated guanine nucleotide exchange factor 4 (EPAC2) (AID 1645885); conditions: EPAC2 Rap1B-BODIPY-GDP exchange fluorescence, biochemical; series mostly up to 114 µM; further: on the % scale 0 is the no-effect control and ±100 the full control effect; nearly all actives have a fitted effect of over 25% in size
[10] = molecular target: Rap guanine nucleotide exchange factor 3 (Homo sapiens) (UniProt O95398); test: Counterscreen qHTS for antagonist of cAMP-regulated guanine nucleotide exchange factor 3 (EPAC1) (AID 1645888); conditions: Rap1B-BODIPY-GDP nucleotide exchange, fluorescence; series mostly up to 154 µM;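 further: fluorescence loss as bound BODIPY-GDP is released from Rap1B; % of control where 0% means no effect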
How it was run: (§1)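 Rap1B–BODIPY-GDP (250 nM) with 50 uM GDP; compounds pin-transferred to 9.74 nM–152 uM final (activator) or from 7.32 nM upwards (inhibitor). Fluorescence Ex/Em 480/540 nm read at 5 and 30 min, then after adding cAMP or buffer, at room temperature.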

[11] = molecular target: Rap guanine nucleotide exchange factor 3 (Homo sapiens) (UniProt O95398); test: Counterscreen qHTS for agonist of cAMP-regulated guanine nucleotide exchange factor 3 (EPAC1) (AID 1645889); conditions: EPAC1 Rap1B-BODIPY-GDP exchange, fluorescence; series mostly up to 154 µM; further: potency means the concentration at half of the fitted maximal effect; nearly all actives have a fitted effect of over 40% in size
How it was run: as §1

[12] = NCATS anti-infectives library activity on HEK293 viability as a counter-qHTS vs the C. elegans viability qHTS (AID 1745854); conditions: HEK293 viability counter-screen; series mostly up to 41.8 µM;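 further: HEK293 cells exposed to compounds for 24 hr before the viability read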; further: potency means the concentration at half of the fitted maximal effect
How it was run: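 Cytotoxicity in human HEK293 cells is measured by ATP-dependent CellTiter-Glo luminescence following a 24 hr incubation with titrated library compounds at 37C. Top final concentration is 41.7 uM.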

[13] = NCATS anti-infectives library activity on the primary C. elegans qHTS viability assay (AID 1745855; calls by dose curve; further: potency means the concentration at half of the fitted maximal effect); conditions: C. elegans worm area imaging, day 7; series mostly up to 83.3 µM
How it was run: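 Viability is taken from GFP fluorescence of PE254-GFP-FLuc C. elegans imaged by laser cytometry over 7 days. Ten L1 worms per well grow at 21 °C on TOP10 E. coli capsules with titrated compound; levamisole marks toxicity.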

Chain of Cytochrome P450 2C9 (Homo sapiens) (P11712 whole entry, looked up): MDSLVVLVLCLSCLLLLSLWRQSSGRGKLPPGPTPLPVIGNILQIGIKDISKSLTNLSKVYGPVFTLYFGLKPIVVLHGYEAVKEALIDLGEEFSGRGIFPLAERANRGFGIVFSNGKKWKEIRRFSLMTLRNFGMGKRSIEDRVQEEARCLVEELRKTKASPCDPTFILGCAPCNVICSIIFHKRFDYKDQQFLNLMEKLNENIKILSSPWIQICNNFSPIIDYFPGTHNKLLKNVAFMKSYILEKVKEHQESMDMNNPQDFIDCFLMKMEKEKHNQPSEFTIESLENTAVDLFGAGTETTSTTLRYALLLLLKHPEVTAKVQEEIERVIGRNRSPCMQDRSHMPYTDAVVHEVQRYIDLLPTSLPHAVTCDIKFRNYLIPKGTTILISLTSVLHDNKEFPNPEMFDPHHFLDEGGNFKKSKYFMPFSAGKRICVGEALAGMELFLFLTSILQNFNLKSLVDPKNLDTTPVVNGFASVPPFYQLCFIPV
Chain of Rap guanine nucleotide exchange factor 4 (Homo sapiens) (Q8WZA2 whole entry, looked up): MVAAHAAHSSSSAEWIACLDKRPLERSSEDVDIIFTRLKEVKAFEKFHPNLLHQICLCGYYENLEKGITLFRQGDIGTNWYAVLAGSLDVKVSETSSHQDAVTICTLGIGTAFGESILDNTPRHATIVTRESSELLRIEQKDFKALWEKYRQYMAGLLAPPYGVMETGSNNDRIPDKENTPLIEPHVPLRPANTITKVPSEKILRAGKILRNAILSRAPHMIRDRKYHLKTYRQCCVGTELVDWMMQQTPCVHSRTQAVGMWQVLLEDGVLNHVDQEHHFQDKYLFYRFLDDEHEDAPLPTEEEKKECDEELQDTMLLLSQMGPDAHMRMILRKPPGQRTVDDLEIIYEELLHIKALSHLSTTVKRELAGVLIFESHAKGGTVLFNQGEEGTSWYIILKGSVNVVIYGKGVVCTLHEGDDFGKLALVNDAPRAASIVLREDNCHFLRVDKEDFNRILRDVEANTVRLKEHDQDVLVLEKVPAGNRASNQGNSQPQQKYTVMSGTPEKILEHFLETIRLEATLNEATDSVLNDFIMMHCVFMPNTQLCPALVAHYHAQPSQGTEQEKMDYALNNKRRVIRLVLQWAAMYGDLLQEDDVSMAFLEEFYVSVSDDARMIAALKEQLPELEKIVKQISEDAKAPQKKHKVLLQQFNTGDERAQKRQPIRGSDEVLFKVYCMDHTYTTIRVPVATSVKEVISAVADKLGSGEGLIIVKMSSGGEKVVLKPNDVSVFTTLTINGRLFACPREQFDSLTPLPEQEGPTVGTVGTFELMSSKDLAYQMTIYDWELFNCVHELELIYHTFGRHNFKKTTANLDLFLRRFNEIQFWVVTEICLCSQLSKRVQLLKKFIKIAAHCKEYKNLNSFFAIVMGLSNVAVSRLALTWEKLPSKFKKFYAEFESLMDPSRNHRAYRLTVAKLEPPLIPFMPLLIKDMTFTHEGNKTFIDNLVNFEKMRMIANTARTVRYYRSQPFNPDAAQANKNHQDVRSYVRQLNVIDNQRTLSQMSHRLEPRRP
Chain of Cytochrome P450 2D6 (Homo sapiens) (P10635 whole entry, looked up): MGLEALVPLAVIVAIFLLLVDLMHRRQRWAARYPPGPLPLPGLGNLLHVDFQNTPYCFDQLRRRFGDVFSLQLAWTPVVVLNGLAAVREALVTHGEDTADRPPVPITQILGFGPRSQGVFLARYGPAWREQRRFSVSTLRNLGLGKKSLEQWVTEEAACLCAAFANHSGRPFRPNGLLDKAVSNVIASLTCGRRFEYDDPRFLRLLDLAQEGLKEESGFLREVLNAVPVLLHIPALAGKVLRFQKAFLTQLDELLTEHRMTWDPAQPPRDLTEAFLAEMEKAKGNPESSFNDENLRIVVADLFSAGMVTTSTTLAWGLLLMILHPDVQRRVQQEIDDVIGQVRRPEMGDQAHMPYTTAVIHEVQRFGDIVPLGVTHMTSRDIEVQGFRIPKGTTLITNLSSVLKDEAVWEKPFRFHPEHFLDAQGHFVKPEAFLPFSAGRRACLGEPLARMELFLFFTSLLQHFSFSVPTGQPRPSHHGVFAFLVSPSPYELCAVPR
Chain of Rap guanine nucleotide exchange factor 3 (Homo sapiens) (O95398 whole entry, looked up): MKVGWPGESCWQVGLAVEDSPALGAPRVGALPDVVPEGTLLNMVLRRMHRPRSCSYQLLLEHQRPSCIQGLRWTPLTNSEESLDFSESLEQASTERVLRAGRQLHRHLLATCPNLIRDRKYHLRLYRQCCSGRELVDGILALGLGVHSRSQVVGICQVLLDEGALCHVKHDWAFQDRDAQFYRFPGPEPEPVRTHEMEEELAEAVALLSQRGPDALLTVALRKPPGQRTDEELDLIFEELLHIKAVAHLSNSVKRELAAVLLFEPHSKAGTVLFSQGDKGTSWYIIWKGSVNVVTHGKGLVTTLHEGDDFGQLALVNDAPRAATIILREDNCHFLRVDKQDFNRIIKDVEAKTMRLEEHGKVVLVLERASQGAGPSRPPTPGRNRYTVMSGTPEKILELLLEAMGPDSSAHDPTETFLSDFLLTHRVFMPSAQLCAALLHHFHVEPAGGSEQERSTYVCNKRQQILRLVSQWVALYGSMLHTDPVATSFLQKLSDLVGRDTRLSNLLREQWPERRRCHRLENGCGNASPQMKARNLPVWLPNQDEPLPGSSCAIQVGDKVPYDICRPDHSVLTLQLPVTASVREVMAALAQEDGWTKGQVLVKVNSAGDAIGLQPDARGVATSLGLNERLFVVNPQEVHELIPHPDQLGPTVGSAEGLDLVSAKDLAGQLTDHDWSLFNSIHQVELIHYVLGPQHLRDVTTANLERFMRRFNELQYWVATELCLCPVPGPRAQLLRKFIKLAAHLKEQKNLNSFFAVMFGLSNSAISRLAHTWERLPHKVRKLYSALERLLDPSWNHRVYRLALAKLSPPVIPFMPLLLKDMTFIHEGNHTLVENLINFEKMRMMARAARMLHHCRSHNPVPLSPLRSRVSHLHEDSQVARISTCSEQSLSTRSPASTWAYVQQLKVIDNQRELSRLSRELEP

Nc1ccc(C(=O)O)cc1
inactive: Potency [1] | Potency [2] | Potency [3] | Potency [4] | Potency [5]

Oc1ccc(Cl)c2cccnc12
inactive: Potency [1] | Potency [2] | Potency [3]

CCCCN1CCCC1C(=O)Nc1c(C)cc(C)cc1C (stereo not given)
active: Potency [2] 3.89 µM
inactive: Potency [1] | Potency [3]

CCOC(=O)n1ccn(C)c1=S
inactive: Potency [1] | Potency [2] | Potency [3]

Cc1c(C(C)C)c(=O)n(-c2ccccc2)n1C
inactive: Potency [1] | Potency [2] | Potency [3] | Potency [4] | Potency [5]

COC(=O)CCc1ccc(OCC(O)CNC(C)C)cc1 (stereo not given)
inactive: Potency [1] | Potency [2] | Potency [3] | Potency [4] | Potency [5]

Cc1cc2c(cc1CC(=O)c1sccc1S(=O)(=O)Nc1onc(C)c1Cl)OCO2
inactive: Potency [1] | Potency [4] | Potency [5]
active: Potency [3] 3.09 µM
4.36 µM (active) and inactive: Potency [2]

CCC(=O)c1c(O)cc(O)cc1O
active: Potency [2] 24.5 µM | Potency [3] 15.5 µM
inactive: Potency [1] | Potency [4] | Potency [5]

COc1c2occc2c(OC)c2c(=O)cc(C)oc12
active: Potency [2] 15.5 µM | Potency [3] 11 µM
inactive: Potency [1] | Potency [4] | Potency [5]

OC(CCN1CCCCC1)(c1ccccc1)c1ccccc1
inactive: Potency [1] | Potency [3] | Potency [4] | Potency [5]
active: Potency [2] 0.617 µM

CC(=O)CC(c1ccc([N+](=O)[O-])cc1)c1c(O)c2ccccc2oc1=O (stereo not given)
active: Potency [3] 2.19 µM
inactive: Potency [1] | Potency [2] | Potency [4] | Potency [5]

Cc1onc(-c2c(Cl)cccc2Cl)c1C(=O)N[C@@H]1C(=O)N2[C@@H]1SC(C)(C)[C@@H]2C(=O)O
inactive: Potency [1] | Potency [2] | Potency [4] | Potency [5]
active: Potency [3] 20.4 µM

CC1(C)OC[C@@H](COC(=O)CCc2ccc(OC[C@@H](O)CNCCNC(=O)N3CCOCC3)cc2)O1
inactive: Potency [1] | Potency [2] | Potency [3] | Potency [4] | Potency [5]

Cc1c2oc3c(C)ccc(C(=O)N[C@@H]4C(=O)N[C@H](C(C)C)C(=O)N5CCC[C@H]5C(=O)N(C)CC(=O)N(C)[C@@H](C(C)C)C(=O)O[C@@H]4C)c3nc-2c(C(=O)N[C@@H]2C(=O)N[C@H](C(C)C)C(=O)N3CCC[C@H]3C(=O)N(C)CC(=O)N(C)[C@@H](C(C)C)C(=O)O[C@@H]2C)c(N)c1=O (I: T[dV]P[Sar][NMeV] / II: T[dV]P[Sar][NMeV]; ester I:1-I:C, II:1-II:C; linker I:N-II:N via Actinocin(9to1))
inactive: Potency [1] | Potency [2] | Potency [3] | Potency [4] | Potency [5]

CCn1cc(C(=O)O)c(=O)c2cnc(N3CCCC3)nc21
inactive: % pathology change, negative = correction [1] 0.401% [at 9.22 µM] | activity change, negative = inhibition [2] -1.21% [at 11.5 µM] | activity change, negative = inhibition [3] -2.8% [at 11.5 µM] | activity change, negative = viability loss [4] 4% [at 9.23 µM] | activity change, negative = cell killing [5] -0.361% [at 9.23 µM]

COc1cccc2c1C(=O)c1c(O)c3c(c(O)c1C2=O)C[C@@](O)(C(C)=O)C[C@@H]3O[C@H]1C[C@H](N)[C@H](O)[C@H](C)O1
active: Potency [1] 1.58 µM | Potency [2] 13.8 µM | Potency [4] 2.7 nM and 18.6 nM | Potency [5] 2.4 nM | Potency [11] 14.1 µM | Potency [12] 5.62 µM | Potency [13] 5.78 µM
inactive: Potency [3] | Potency [6] | outcome [7] | Potency [8] | Potency [9] | activity change, negative = inhibition [10] 47.7% [at 30.8 µM]

OC[C@H]1O[C@@H](n2cnc3c(=S)nc[nH]c32)[C@H](O)[C@@H]1O
inactive: Potency [1] | Potency [2]
active: Potency [3] 11 µM | Potency [4] 473 nM | Potency [5] 422 nM

CC1(C)O[C@@H]2C[C@H]3[C@@H]4C[C@H](F)C5=CC(=O)CC[C@]5(C)[C@H]4[C@@H](O)C[C@]3(C)[C@]2(C(=O)CO)O1
active: Potency [5] 9.4 nM
inactive: Potency [1] | Potency [2] | Potency [3]

c1ccc(CNCCNCc2ccccc2)cc1
active: Potency [2] 0.692 µM
inactive: Potency [1] | Potency [3] | Potency [4] | Potency [5]

CCOC(=O)c1cccc(N)c1
inactive: Potency [1] | Potency [2] | Potency [3] | Potency [4] | Potency [5]

Cc1cc(O)c(C(C)C)cc1Cl
active: Potency [2] 12.3 µM | Potency [3] 21.9 µM
inactive: Potency [1] | Potency [4] | Potency [5]

C[C@]12C=CC(=O)C=C1CC[C@@H]1[C@@H]2[C@@H](O)C[C@@]2(C)[C@H]1CC[C@]2(O)C(=O)CO
active: Potency [5] 42.2 nM and 209 nM
inactive: Potency [1] | Potency [2] | Potency [3]

NCCCC[C@H](N[C@@H](CCc1ccccc1)C(=O)O)C(=O)N1CCC[C@H]1C(=O)O
inactive: Potency [1] | Potency [2] | Potency [3] | Potency [4] | Potency [5] | activity change, negative = cytotoxicity [12] -8.63% [at 8.35 µM]

C[C@H]1C[C@H]2[C@@H]3CCC4=CC(=O)C=C[C@]4(C)[C@@]3(Cl)[C@@H](O)C[C@]2(C)[C@@]1(O)C(=O)CO
active: Potency [2] 15.5 µM | Potency [3] 17.4 µM | Potency [5] 4.7 nM
inactive: Potency [1]
